The text below walks through data of paper PMC7862700, “An all-to-all approach to the identification of sequence-specific readers for epigenetic DNA modifications on cytosine”.

What all share (experiment): DAPPL (digital affinity profiling via proximity ligation, sequencing); 10 mM Tris-HCl pH 7.5, 50 mM NaCl, 1 mM DTT, 4% glycerol, room temperature, 30 min; GST-TFs on glutathione beads, 16-mer random dsDNA library, 0.1% formaldehyde crosslink after washing; high values mean tight binding
Settings in all cases: protein: recombinant; tags: N-terminal GST; dsDNA, one strand shown

Test [1] addresses T1, ETV2 (Homo sapiens, UniProt O00321 1-342).
T1 sequence: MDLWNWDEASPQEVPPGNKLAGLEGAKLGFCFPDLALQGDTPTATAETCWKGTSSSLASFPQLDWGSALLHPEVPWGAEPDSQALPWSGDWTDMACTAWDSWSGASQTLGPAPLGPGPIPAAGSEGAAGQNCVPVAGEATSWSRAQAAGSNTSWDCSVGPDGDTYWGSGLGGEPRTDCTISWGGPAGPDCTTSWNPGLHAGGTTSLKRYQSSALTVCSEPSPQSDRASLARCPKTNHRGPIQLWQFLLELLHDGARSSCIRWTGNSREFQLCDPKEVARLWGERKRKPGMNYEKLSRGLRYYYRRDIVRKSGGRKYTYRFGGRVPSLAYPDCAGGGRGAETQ
The procedure, abridged: (§1)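 GST fusions of human transcription factors were expressed in yeast and captured with glutathione beads. Once given DNA barcodes and pooled alongside a tag-only sample, they were incubated for 30 min at room temperature with 200 nmole of a random double-stranded 16-mer DNA library in Tris/NaCl/DTT/glycerol buffer, then washed, crosslinked (0.1% formaldehyde), proximity-ligated, PCR-amplified and sequenced on an Illumina NextSeq500. The binding signal of each hexamer is its read frequency for a factor divided by its frequency for the tag-only sample.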

Test [2] addresses T2, ELF3 (Homo sapiens, UniProt P78545 1-371).
T2 sequence: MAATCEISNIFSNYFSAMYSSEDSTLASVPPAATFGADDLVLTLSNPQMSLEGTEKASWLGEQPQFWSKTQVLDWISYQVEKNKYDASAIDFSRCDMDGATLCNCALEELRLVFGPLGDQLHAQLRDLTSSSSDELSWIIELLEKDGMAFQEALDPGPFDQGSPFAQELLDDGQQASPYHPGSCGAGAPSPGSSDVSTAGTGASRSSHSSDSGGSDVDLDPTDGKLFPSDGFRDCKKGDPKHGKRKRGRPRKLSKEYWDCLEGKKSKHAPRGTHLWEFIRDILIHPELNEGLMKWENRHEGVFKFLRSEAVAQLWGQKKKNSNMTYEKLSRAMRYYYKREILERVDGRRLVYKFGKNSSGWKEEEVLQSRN
The procedure, abridged: as §1

Test [3] concerns the target ETV1 (Homo sapiens, UniProt P50549 1-477). An outline of the steps: as §1
Test [4] has as its target T3, ERF (Homo sapiens, UniProt P50548 1-548).
T3 sequence: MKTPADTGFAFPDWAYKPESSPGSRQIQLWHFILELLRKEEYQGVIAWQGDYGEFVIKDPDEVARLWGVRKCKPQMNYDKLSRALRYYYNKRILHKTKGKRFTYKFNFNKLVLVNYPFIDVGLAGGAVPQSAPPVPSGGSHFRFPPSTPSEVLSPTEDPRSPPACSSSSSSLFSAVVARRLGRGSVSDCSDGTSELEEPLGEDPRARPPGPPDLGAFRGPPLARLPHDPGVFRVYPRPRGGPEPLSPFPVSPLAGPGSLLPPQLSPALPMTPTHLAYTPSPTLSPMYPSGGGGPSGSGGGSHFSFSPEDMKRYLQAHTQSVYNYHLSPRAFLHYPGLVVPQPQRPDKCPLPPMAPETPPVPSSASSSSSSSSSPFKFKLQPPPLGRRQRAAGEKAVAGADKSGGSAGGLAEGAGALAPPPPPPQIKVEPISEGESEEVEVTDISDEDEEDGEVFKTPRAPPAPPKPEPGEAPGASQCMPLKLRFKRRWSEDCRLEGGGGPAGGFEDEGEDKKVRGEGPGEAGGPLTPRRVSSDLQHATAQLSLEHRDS
The procedure, abridged: as §1

In test [5] the target is T4, ETV3L (Homo sapiens, UniProt Q6ZN32 1-361).
T4 sequence: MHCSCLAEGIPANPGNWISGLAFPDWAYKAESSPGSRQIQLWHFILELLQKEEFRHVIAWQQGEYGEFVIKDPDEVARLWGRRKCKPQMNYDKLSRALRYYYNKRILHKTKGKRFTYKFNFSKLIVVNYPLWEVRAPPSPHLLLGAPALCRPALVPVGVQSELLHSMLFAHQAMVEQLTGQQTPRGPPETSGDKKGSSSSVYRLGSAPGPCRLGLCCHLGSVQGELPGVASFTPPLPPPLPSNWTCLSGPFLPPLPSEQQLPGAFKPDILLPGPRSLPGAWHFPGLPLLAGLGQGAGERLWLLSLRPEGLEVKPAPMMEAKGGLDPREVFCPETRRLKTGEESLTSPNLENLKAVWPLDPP
The procedure, abridged: as §1

The target of test [6] is T5, ETS2 (Homo sapiens, UniProt P15036 1-469).
T5 sequence: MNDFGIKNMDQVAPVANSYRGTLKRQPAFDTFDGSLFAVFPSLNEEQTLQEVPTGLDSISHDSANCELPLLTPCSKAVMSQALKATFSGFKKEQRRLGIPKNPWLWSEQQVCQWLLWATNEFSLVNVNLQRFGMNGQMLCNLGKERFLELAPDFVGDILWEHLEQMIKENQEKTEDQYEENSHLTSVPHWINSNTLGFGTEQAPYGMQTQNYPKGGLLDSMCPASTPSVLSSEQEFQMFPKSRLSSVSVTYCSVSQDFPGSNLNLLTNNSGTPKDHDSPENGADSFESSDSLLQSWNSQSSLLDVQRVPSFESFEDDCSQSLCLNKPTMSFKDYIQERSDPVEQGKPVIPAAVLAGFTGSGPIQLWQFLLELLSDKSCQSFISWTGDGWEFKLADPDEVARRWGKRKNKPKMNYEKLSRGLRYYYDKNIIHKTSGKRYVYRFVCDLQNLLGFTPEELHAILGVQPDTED
The procedure, abridged:
as §1

Test [7] addresses T6, SPDEF (Homo sapiens, UniProt O95238 1-335).
T6 sequence: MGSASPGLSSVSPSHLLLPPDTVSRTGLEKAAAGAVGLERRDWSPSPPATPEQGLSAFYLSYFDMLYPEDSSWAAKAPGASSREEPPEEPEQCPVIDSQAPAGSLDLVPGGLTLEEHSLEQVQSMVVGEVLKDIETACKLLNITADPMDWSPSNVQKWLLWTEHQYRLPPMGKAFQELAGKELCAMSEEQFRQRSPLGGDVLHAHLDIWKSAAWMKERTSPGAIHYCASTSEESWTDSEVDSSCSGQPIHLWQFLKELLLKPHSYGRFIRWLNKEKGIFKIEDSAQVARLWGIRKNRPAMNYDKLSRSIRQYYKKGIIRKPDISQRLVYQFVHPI
An outline of the steps: as §1

Test [8] addresses T7, ETV7 (Homo sapiens, UniProt Q9Y603 1-341).
T7 sequence: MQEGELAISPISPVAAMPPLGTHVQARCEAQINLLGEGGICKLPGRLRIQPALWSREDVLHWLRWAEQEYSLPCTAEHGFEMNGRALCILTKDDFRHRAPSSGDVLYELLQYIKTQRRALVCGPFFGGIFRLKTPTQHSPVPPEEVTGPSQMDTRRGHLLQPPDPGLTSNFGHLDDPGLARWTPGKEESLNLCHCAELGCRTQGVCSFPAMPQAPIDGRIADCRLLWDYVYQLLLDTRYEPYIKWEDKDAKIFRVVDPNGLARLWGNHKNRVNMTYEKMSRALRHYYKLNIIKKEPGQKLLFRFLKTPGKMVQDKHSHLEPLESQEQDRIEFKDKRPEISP
An outline of the steps: as §1

The target of test [9] is T8, ETV3 (Homo sapiens, UniProt P41162-2 1-143).
T8 sequence: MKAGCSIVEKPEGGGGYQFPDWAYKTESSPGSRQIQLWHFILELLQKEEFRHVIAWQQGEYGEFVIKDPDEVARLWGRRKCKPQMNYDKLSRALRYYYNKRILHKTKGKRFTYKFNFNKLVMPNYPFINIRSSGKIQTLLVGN
The procedure, abridged:
as §1

Test [10] has as its target ETV6 (Homo sapiens, UniProt P41212 1-452). The procedure, abridged: as §1

Sequence of ETV6 (P41212 whole entry): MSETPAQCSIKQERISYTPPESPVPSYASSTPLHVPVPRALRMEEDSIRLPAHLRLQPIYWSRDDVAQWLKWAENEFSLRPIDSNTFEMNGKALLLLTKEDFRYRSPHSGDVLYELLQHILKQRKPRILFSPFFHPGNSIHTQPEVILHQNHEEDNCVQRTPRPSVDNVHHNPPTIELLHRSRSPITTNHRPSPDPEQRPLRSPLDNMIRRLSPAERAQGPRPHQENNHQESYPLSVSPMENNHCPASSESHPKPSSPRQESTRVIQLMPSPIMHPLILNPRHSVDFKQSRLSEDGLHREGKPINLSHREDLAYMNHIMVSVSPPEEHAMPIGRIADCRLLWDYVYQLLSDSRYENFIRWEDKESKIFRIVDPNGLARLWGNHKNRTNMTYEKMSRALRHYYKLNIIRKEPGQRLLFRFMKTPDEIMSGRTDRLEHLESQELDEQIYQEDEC
Sequence of ETV1 (P50549 whole entry): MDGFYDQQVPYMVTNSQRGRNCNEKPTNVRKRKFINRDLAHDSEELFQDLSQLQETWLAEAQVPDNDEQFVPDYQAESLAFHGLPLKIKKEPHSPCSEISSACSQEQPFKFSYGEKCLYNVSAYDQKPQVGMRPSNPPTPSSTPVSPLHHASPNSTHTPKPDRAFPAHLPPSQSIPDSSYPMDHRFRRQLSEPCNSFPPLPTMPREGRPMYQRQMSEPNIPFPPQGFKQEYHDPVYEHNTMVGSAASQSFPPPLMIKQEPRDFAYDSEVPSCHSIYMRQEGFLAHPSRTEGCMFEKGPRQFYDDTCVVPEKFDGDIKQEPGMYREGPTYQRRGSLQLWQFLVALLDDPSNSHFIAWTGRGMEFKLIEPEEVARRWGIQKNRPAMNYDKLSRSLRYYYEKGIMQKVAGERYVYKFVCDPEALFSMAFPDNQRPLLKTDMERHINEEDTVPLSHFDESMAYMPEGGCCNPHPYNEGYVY

With CATTGT, the binding signal in test [1] is 1.11 fold enrichment (6-mer frequency, TF over GST control); in [2], 1.02 fold enrichment (6-mer frequency, TF over GST control); in test [3], 1.14 fold enrichment (6-mer frequency, TF over GST control); in test [4], 1.12 fold enrichment (6-mer frequency, TF over GST control); in [5], 1.19 fold enrichment (6-mer frequency, TF over GST control); in [6], 1.07 fold enrichment (6-mer frequency, TF over GST control). Besides, the binding signal in test [7] is 1.11 fold enrichment (6-mer frequency, TF over GST control); in test [8], 1.11 fold enrichment (6-mer frequency, TF over GST control); in [9] it was 1.16 fold enrichment (6-mer frequency, TF over GST control); in test [10], 1.15 fold enrichment (6-mer frequency, TF over GST control).
